In all, about 3,400 compounds went through this assay and about 840 (25%) were called active. Another 11% or so got no clear call; they are omitted. A selection follows. Entries with a potency or affinity are not part of this list. Unmarked numbers belong to inactive results.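 How the source made its calls: active means fitted half-maximal concentration of signal decrease at or below twice the sample's top tested concentration; inconclusive means flat curve between -70 and -30 percent, or poor fit; inactive means flat within 30 percent, signal rise, or potency above limit.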

The nature of this test: inhibitors of Toxoplasma growth in IFN-γ-primed HeLa – cell-based, ME49Luc, luciferase, 72 h, dose response (AID 1259418). The note with it: T. gondii ME49Luc in IFN-y HeLa, hits give low values, -100% = high-dose IFN-γ control wells; at 19.5 µM unless noted.
As for `COc1ccc(-c2nc(N3CCN(c4ccccn4)CC3)c3ccccc3n2)cc1`, the max activity is -11.1% [at 0.35 µM]. Turning to `COCC#Cc1ccc([C@H]2[C@H](CO)N3CCCCN(C(=O)NC4CCCC4)C[C@@H]23)cc1`, the max activity is 30.1%. For the compound `Cc1ccc(Nc2nc(N)nc(CN3CCc4ccccc4C3)n2)cc1`, the max activity was 19.9% [at 5 µM]. Under `CCc1nc(OCC(=O)Nc2cc(F)ccc2F)c2ccccc2n1` stands 14.2%; under `COCCn1cc2c(n1)C(CNC(=O)CS(C)(=O)=O)OCC2` (configuration not stated), 15.6%; under `Cc1nc(-c2cccc(-c3noc(C(=O)N4CCC5(CC4)OCCO5)n3)c2)cs1`, 13.7% [at 2.6 µM].

For `Cc1noc(C)c1C1CCCN1C(=O)Cn1nc(C(F)(F)F)c2c1CCCC2` (configuration not stated), the max activity is -14% [at 0.35 µM]. Under `CCc1nc(-c2ccc(C(=O)N3CCC4(CC3)OCCO4)cc2)cs1` stands 5.55%. As to `O=C(NCc1cccc(Cl)c1)c1ccc(-n2nc(C(F)(F)F)c3c2CCCC3)cc1`, the max activity was -5.33% [at 0.68 µM]. As to `O=C(c1ccc(Cn2cncn2)cc1)N1CCC(N2CCCCC2)CC1`, the max activity was 4.24% [at 10 µM]. To `Cc1ccc(C)c(N2CCN(C(=O)c3ccc(-n4nc(C(F)(F)F)c5c4CCCC5)cc3)CC2)c1` belongs -23.2%. Regarding `COc1ccc(-c2nc(N3CCN(c4cccc(C(F)(F)F)c4)CC3)c3ccccc3n2)cc1`, the max activity was 13.5% [at 5 µM].

With `COc1ccc(-n2ncc3c(Nc4ccc(C)cc4)ncnc32)cc1`, the max activity was 28.3% [at 0.68 µM].

Consider `CCOc1ccc(-c2nc(CN3CCN(C(=O)NC4CCCCC4)CC3)c(C)o2)cc1`, for which the max activity was -13.3% [at 0.16 µM].

Regarding `Cc1oc(-c2cccc(Cl)c2)nc1CN1CCN(C(=O)NC2CCCC2)CC1`, the max activity is 17.3% [at 10 µM]. Turning to `Cc1ccc(-c2nc(CN3CCN(C(=O)NC4CCCCC4)CC3)c(C)o2)cc1`, the max activity was 6.38% [at 5 µM]. Under `COc1ccc(CN2CCc3nc(SCc4nc(-c5cccc(C)c5)oc4C)[nH]c(=O)c3C2)cc1` stands -7.54% [at 2.6 µM]. Under `O=C(CN1CCC2(CC1)N=C(c1ccc(Cl)cc1)C(=O)N2)Nc1ccc2c(c1)OCO2` stands -13.7% [at 1.35 µM]; under `Cc1ccc(C)c(-c2coc(-c3ccc(NC(=O)Nc4ccc(F)cc4)cc3)n2)c1`, -5.84% [at 0.35 µM]; under `COc1cccc(CNC(=O)Nc2ccc(-c3nc(-c4cc(C)ccc4C)co3)cc2)c1`, 7.66% [at 0.16 µM]. Under `CCc1ccc(NC(=O)Nc2ccc(-c3nc(-c4ccccc4)co3)cc2)cc1` stands 8.96%. Consider `CCc1cccc(Nc2nc(-c3ccc(OC)cc3)nc3ccccc23)c1`, for which the max activity was 18.8% [at 0.35 µM]. To `Cc1cccc(-c2nc(Cn3c(=O)c4c(C)cc(C)nc4n(-c4ccccc4)c3=O)c(C)o2)c1` belongs -12.2% [at 0.35 µM]; to `COc1ccc(NC(=O)Nc2ccc(-c3nc(-c4ccc(C)cc4C)co3)cc2)cc1OC`, 23.8%. Under `Cc1ccccc1-c1nc(CN2CCN(C(=O)Nc3ccccc3C(F)(F)F)CC2)c(C)o1` stands 9.13% [at 0.16 µM]; under `COc1ccc(N(Cc2nc(-c3ccc(OC(C)C)cc3)oc2C)S(=O)(=O)c2cccs2)cc1`, -11.1% [at 0.35 µM]; under `CCOc1ccc(N(Cc2nc(-c3cccc(C)c3)oc2C)S(=O)(=O)c2cccs2)cc1`, 11.4% [at 10 µM]. Under `Cc1oc(-c2ccc(OC(C)C)cc2)nc1CN(c1ccccc1)S(=O)(=O)c1cccs1` stands 21%; under `COc1ccc(N(Cc2nc(-c3ccc(C)cc3)oc2C)S(=O)(=O)c2cccs2)cc1`, 9.59% [at 0.35 µM]; under `CCOc1ccc(-c2nc(CN(c3ccc(OCC)cc3)S(=O)(=O)c3cccs3)c(C)o2)cc1`, 4%. `COc1ccc(-c2nc(CN(c3ccc(C)cc3)S(=O)(=O)c3cccs3)c(C)o2)cc1`: the max activity was -6.38% [at 0.16 µM]. Under `CC(C)NC(=O)CC1Nc2c3ccccc3nc(=S)n2C1=O` (configuration not stated) stands 98.4%. Under `COc1ccc(C(=O)/C=C/c2cc(C(=O)O)cc3c2OCOC3)c(O)c1` stands 24.8% [at 10 µM]. For `CCn1cc(CN2CCCC2c2cc(C(C)C)on2)c2cc(OC)ccc21` (configuration not stated), the max activity was 7.79% [at 2.6 µM].

For `Cc1cccc(-c2nc(Cn3nnc(-c4nc(-c5cccc(Cl)c5)no4)c3C)c(C)o2)c1`, the max activity is 8.17% [at 2.6 µM]. Take `O=C(C1CCC1)N1CC[C@H]2CN(Cc3cccc(Cl)c3)S(=O)(=O)[C@@H]2CC1`: the max activity was -9.19%. Consider `CCCc1ccc(S(=O)(=O)N2CCc3nc(-c4ccc(OC)cc4)sc3C2)cc1`, for which the max activity is 13.1% [at 0.16 µM]. To `O=C(Cc1ccccc1Cl)Nc1ccc(-c2nc(-c3ccccc3)co2)cc1` belongs 20.3% [at 2.6 µM]; to `COc1ccccc1-c1nc(C)c(-c2ccc(SCc3ccc(F)cc3)nn2)s1`, 7.01% [at 0.35 µM].

Turning to `Cc1cnc(N2CCC3(CCC(CC(=O)N4CC=CC4)CC3)CC2)nc1`, the max activity was 19.8% [at 10 µM]. Under `Cc1cnc(N2CCC3(CCN(CC4CC4)C3=O)CC2)nc1` stands 44%; under `CCOc1ccc(CCNc2nc(-c3ccc(Cl)cc3)nc3ccccc23)cc1OCC`, -12.8% [at 0.35 µM]; under `NCCCCCCNS(=O)(=O)c1ccc2c(Cl)cccc2c1`, 23.8%.

On to `O=C(Nc1ccc(F)cc1)Nc1ccc(-c2nc(-c3ccccc3)co2)cc1`, for which the max activity was -15.1% [at 1.35 µM]. To `COc1ccc(CNC(=O)Nc2ccc(-c3nc(-c4cc(C)ccc4C)co3)cc2)cc1` belongs 11.5%; to `COc1ccc(Cl)cc1S(=O)(=O)Nc1ccc(-c2nc(-c3ccc(C)cc3C)co2)cc1`, 11.6% [at 0.16 µM]; to `COc1ccccc1CNC(=O)CCC1N=C2c3ccccc3N=C(SCc3ccc(Cl)cc3)N2C1=O` (configuration not stated), 16% [at 2.6 µM]. For the compound `CCCCNC(=O)CCC1N=C2c3ccccc3N=C(SCc3cc(=O)n4ccccc4n3)N2C1=O` (configuration not stated), the max activity is 21.9% [at 0.68 µM]. To `CCCCNC(=O)CCC1N=C2c3ccccc3N=C(SCC(=O)OCC)N2C1=O` (configuration not stated) belongs -17.8% [at 2.6 µM].

For `CCCCNC(=O)CCC1N=C2c3ccccc3N=C(SCc3ccccc3F)N2C1=O` (configuration not stated), the max activity was -6.88% [at 2.6 µM]. Under `CCCCNC(=O)CCC1N=C2c3ccccc3N=C(SCC#N)N2C1=O` (configuration not stated) stands 51.3%. To `CCCCNC(=O)CC1N=C2c3ccccc3N=C(SCc3ccccc3Cl)N2C1=O` (configuration not stated) belongs -10.2%.

Values taken from PubChem BioAssay AID1259418 (Broad Institute, 2018).
